The viability is a read-out of living cells in per cent, often relative to untreated cells.

Several values for one entry are separate records, joined by “and”; a condition that tells them apart may be missing. Equal values may be shown once. Activity calls are given as the source filed them. Rule as the data show it, unless noted: active = parasite load remaining mostly below about 12% (no sharp cut-off); inactive = mostly above about 10%.

Assay [1] can be described thus: liver-stage malaria parasite growth inhibition, primary screen, cell-based, HepG2, luciferase luminescence, HepG2 viability (AID 624349).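 Also: 100% = mean of DMSO negative control wells on the same plate.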 The note with it: P. berghei liver stage in HepG2, luciferase luminescence, concentration not given here; parasite load remaining: stronger effect = lower value; viability: measured here: HepG2 viability without parasites.
Assay [2] is described as follows: sensitizers of A549 cells to miR-34 induction, primary screen, imaging, A549 dox-inducible miR-34, nuclei and caspase counts (AID 1347080;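 active = compounds whose cell count with miR-34 switched on is under 0.7 times the count with it off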). The note with it: A549 miR-34 inducible, Hoechst nuclei count, 48 h.
Assay [3] can be described thus: survival rescue of mitochondrial mutant cells in low glucose, primary screen, MELAS cybrids, Rieske KO mouse fibroblasts, CellTiter-Glo (AID 1508586;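 active = mean z-score across replicates of 1.96 or higher in either the MELAS or the Rieske mutant cell line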;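 also: z relative to plate mean and SD of compound and empty wells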).
Assay [4] in a line: viability rescue of complex I mutant cybrids, primary screen, cell-based, galactose medium, ATP luminescence (AID 1645843;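 active = z-score of at least 1.8 in each of two replicates, scored against plate mean and spread of sample wells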;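 also: positive z means more ATP and so rescue of galactose-driven cybrid death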). Particulars: complex I mutant cybrid cells, 72 h, stronger effect = higher value.
Assay [5] is described as follows: hESC survival regulators, cell-based (AID 493140; call rule not given here;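 also: cells exposed to compounds for four days before counting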). Particulars: human embryonic stem cell survival screen; stronger effect = higher value.
The mark [6] stands for this setting: stronger effect = lower value, cell number ratio, induced over uninduced.
[7] abbreviates: measured here: relative caspase fold change +Dox/-Dox.
[8] abbreviates: measured here: total cells with miR-34 induction, stronger effect = lower value.
Where [9] appears, read: measured here: total cells without miR-34 induction.
Where [10] appears, read: MELAS cybrid survival, CellTiter-Glo 48 h, stronger effect = higher value.
[11] abbreviates: Rieske KO mouse fibroblast survival, CellTiter-Glo 72 h.

In the case of `N.N.O=C(O)CO.[Pt]`, the parasite load remaining in assay [1] was 50.4% (inactive). Further, the viability in assay [1] is 108%. The fold change was 0.961 (inactive) in assay [2] (setting [6]) and 1.22 in assay [2] (setting [7]). Also, the figures for the cell count in assay [2] (setting [8]) and in assay [2] (setting [9]) were 10100 and 10500, respectively. Moreover, the z-score was -0.923 (inactive) in assay [3] (setting [10]), -1.2 in assay [3] (setting [11]) and 0.195 (inactive) in assay [4].

For the molecule `CC1=C(CC(=O)O)c2cc(F)ccc2/C1=C/c1ccc(S(C)=O)cc1` (stereo not drawn), the survival in assay [5] is 19.2 (inactive). Moreover, the parasite load remaining in assay [1] was 88.6% (inactive) and 52.4% (inactive). For the same molecule, the viability in assay [1] is 91.8% and 138%. The figures for the fold change in assay [2] (setting [6]) and in assay [2] (setting [7]) were 0.93 (inactive) and 1.38, respectively. Further, the values for the cell count in assay [2] (setting [8]) and in assay [2] (setting [9]) were 9820 and 10600, respectively. Moreover, the z-score is -0.379 (inactive) in assay [3] (setting [10]), -0.389 in assay [3] (setting [11]) and 0.615 (inactive) in assay [4].

Consider `CO[C@@H]1[C@@H](OC(N)=O)[C@H](O)[C@H](Oc2ccc3c(O)c(NC(=O)c4ccc(O)c(CC=C(C)C)c4)c(=O)oc3c2C)OC1(C)C`, for which the parasite load remaining in assay [1] was 81.2% (inactive). Further, the viability in assay [1] came out at 108%. The values for the fold change in assay [2] (setting [6]) and in assay [2] (setting [7]) were 0.831 (inactive) and 1.55, respectively. Besides, the cell count was 9200 in assay [2] (setting [8]) and 11100 in assay [2] (setting [9]). For the same molecule, the z-score in assay [3] (setting [10]) is 0.157 (inactive); in assay [3] (setting [11]), 0.871; in assay [4], 1.12 (inactive).

The values are drawn from PubChem BioAssay.
